In the supplement of paper PMC7366291:
Counter-ions that a name gives are not always drawn. ± gives the standard deviation or the standard deviation of the averaged measurements.

What was measured:
Conditions in all cases: 25 µM; exposure: 24-48 hpf
[1] = system: Danio rerio Tg(wt1b:EGFP) embryo, pronephros; assay: glomerular separation, fold change vs DMSO control; higher = glomeruli further apart (abnormal)
Procedure, shortened: (§1)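 Dechorionated Tg(wt1b:EGFP) zebrafish embryos were exposed to 25 μM compound in 0.5% DMSO, HEPES-buffered E3 with 0.003% PTU, from 24 to 48 hpf at 28.5°C. Pronephroi were imaged dorsally in agarose-filled 96-well plates (470 nm, 10 z-slices). On maximum projections, 16 reference points were set manually in Fiji and a macro computed distances and angles. Values more than 2 SD from the feature mean were excluded. Each feature is a fold change relative to the mean of same-day DMSO controls.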

[2] = system: Danio rerio Tg(wt1b:EGFP) embryo, pronephros; assay: glomerular width (mean of left and right), fold change vs DMSO control; higher = wider glomerulus
Procedure, shortened: as §1

[3] = system: Danio rerio Tg(wt1b:EGFP) embryo, pronephros; assay: fraction of imaged embryos annotated as normal kidney; higher = less nephrotoxic; extreme values may be limits of the assay
Procedure, shortened: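 The read-out is the proportion of embryos in each treatment manually annotated as normal-kidney. Exposure ran from 24 to 48 hpf at 28.5°C in 12-well plates, using dechorionated Tg(wt1b:EGFP) zebrafish embryos in 5 mM HEPES-buffered E3 with 0.003% PTU, 0.5% DMSO and 25 μM compound. For imaging, larvae were anaesthetised with tricaine, positioned dorsally in agarose-filled 96-well plates and captured by widefield fluorescence (470 nm, 10 z-slices), with scoring done on maximum projections.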

[4] = system: Danio rerio Tg(wt1b:EGFP) embryo, pronephros; assay: pronephric angle neck segment to proximal convoluted tubule (mean of left and right), fold change vs DMSO control; higher = larger pronephric angle
Procedure, shortened: as §1

| SMILES | glomerular separation [1] | glomerular width [2] | fraction of imaged embryos annotated as normal kidney [3] | pronephric angle neck segment [4] |
| --- | --- | --- | --- | --- |
| CC(C)N(CCC(C(N)=O)(c1ccccc1)c1ccccn1)C(C)C (stereo not drawn) [Disopyramide] | 0.9 ± 0.32 | 1.09 ± 0.086 | 0.667 | 1.05 ± 0.038 |
| C[N+]1([O-])[C@@H]2C[C@@H](OC(=O)[C@H](CO)c3ccccc3)C[C@H]1[C@@H]1O[C@@H]12 (stereo partly drawn) [Scopolamin-N-oxide hydrobromide] | 0.883 ± 0.35 | 1.03 ± 0.018 | 0.909 | 0.9285 ± 0.0031 |
| CCn1cc(C(=O)O)c(=O)c2cc3c(cc21)OCO3 [Oxolinic acid] | 0.66 ± 0.37 | 1.06 ± 0.096 | 0.583 | 0.799 ± 0.024 |
| NC(=O)OCCCc1ccccc1 [Phenprobamate] | 0.999 ± 0.4 | 1.03 ± 0.022 | 0.75 | 1.01 ± 0.05 |
| CO[C@]12C[C@@H](COC(=O)c3cncc(Br)c3)CN(C)[C@@H]1Cc1cn(C)c3cccc2c13 [Nicergoline] | 1.02 ± 0.39 | 1.02 ± 0.037 | 1 | 0.966 ± 0.028 |
| O=[N+]([O-])O[C@H]1CO[C@H]2[C@@H]1OC[C@H]2O[N+](=O)[O-] [Isosorbide dinitrate] | 1.15 ± 0.34 | 0.9189 ± 0.0074 | 0.833 | 1.02 ± 0.024 |
| CC(O)(CS(=O)(=O)c1ccc(F)cc1)C(=O)Nc1ccc(C#N)c(C(F)(F)F)c1 (stereo not drawn) [Bicalutamide] | 1.14 ± 0.56 | 1.04 ± 0.023 | 0.75 | 0.971 ± 0.002 |
| CC(N)C(O)c1ccccc1 (stereo not drawn) [Phenylpropanolamine hydrochloride] | 0.921 ± 0.29 | 0.982 ± 0.054 | 0.917 | 1.07 ± 0.027 |
| CC(C)c1c(CN(C)C(C)Cc2ccccc2)n(C)n(-c2ccccc2)c1=O (stereo not drawn) [Famprofazone] | 0.985 ± 0.39 | 0.985 ± 0.031 | 0.917 | 1.084 ± 0.0087 |
| NCC(CC(=O)O)c1ccc(Cl)cc1 (racemic) [Baclofen (R,S)] | 0.757 ± 0.3 | 0.933 ± 0.0029 | 0.833 | 0.829 ± 0.056 |
| C[C@]12CC[C@@H](O)C[C@@H]1CC[C@@H]1[C@@H]2CC[C@]2(C)C(=O)CC[C@@H]12 [Androsterone] | 0.907 ± 0.17 | 0.991 ± 0.038 | 0.75 | 0.999 ± 0.015 |
| Clc1ccc(C(OCCN2CCCCC2)c2ccccc2)cc1 (stereo not drawn) [Cloperastine hydrochloride] | 0.819 ± 0.35 | 1.04 ± 0.069 | 0.917 | 0.994 ± 0.0094 |
| O=C(NCNC(=O)NC1C(=O)NC(=O)N1CO)NC1C(=O)NC(=O)N1CO (stereo not drawn) [Imidurea] | 0.876 ± 0.2 | 1.008 ± 0.01 | 0.833 | 1.058 ± 0.0052 |
| CCCC(C)C1(CC)C(=O)NC(=O)NC1=O (stereo not drawn) [Pentobarbital] | 1.63 ± 0.87 | 0.987 ± 0.044 | 0.667 | 1.214 ± 0.0019 |
| Oc1ccc2c3c1O[C@H]1[C@@H](O)CC[C@@]4(O)[C@@H](C2)N(CC2CCC2)CC[C@]314 [Nalbuphine hydrochloride] | 0.874 ± 0.27 | 1 ± 0.033 | 0.75 | 1.04 ± 0.0056 |
| C[C@]12CCC(=O)C(O)=C1CC[C@@H]1[C@@H]2CC[C@]2(C)C(=O)CC[C@@H]12 [Formestane] | 1.16 ± 0.45 | 0.866 ± 0.031 | 0.917 | 0.9657 ± 0.0071 |
| C[C@]12CC[C@H](O)C[C@@H]1CC[C@@H]1[C@@H]2CC[C@]2(C)C(=O)CC[C@@H]12 [Epiandrosterone] | 1.72 ± 0.71 | 0.905 ± 0.061 | 0.417 | 1.04 ± 0.022 |
| C=CCC1(CC(C)C)C(=O)NC(=O)NC1=O [Butalbital] | 0.97 ± 0.31 | 1.1 ± 0.086 | 0.75 | 1.01 ± 0.11 |
| COc1ccc(CCN2CCC(Nc3nc4ccccc4n3Cc3ccc(F)cc3)CC2)cc1 [Astemizole] | 2.83 ± 2.3 | 0.777 ± 0.12 | 0.333 | 1.01 ± 0.022 |
| CN1C[C@H](CNC(=O)OCc2ccccc2)C[C@@H]2c3cccc4c3c(cn4C)C[C@H]21 [Metergoline] | 0.977 ± 0.48 | 0.9966 ± 0.0098 | 1 | 0.9894 ± 0.0045 |
| O=C1CC[C@@]2(O)[C@H]3Cc4ccc(O)c5c4[C@@]2(CCN3CC2CC2)[C@H]1O5 [Naltrexone hydrochloride dihydrate] | 0.749 ± 0.22 | 1.124 ± 0.0082 | 0.833 | 1.03 ± 0.058 |
| C1CCc2nnnn2CC1 [Pentylenetetrazole] | 0.925 ± 0.28 | 0.994 ± 0.07 | 0.8 | 0.956 ± 0.021 |
| CN1[C@@H]2C[C@@H](OC(=O)[C@H](CO)c3ccccc3)C[C@H]1[C@@H]1O[C@@H]12 [Scopolamine hydrochloride] | 0.986 ± 0.42 | 1.09 ± 0.054 | 0.833 | 0.984 ± 0.036 |
| C[C@@]12N[C@@H](Cc3ccccc31)c1ccccc12 [(-)-MK 801 hydrogen maleate] | 1.02 ± 0.29 | 1.034 ± 0.0098 | 1 | 1.02 ± 0.069 |
| CCC1(c2ccc(N)cc2)CCC(=O)NC1=O (stereo not drawn) [Glutethimide, para-amino] | 1.05 ± 0.27 | 1.04 ± 0.036 | 0.667 | 1.05 ± 0.021 |
| CCNCC(O)c1cccc(O)c1 (stereo not drawn) [Etilefrine hydrochloride] | 0.79 ± 0.23 | 0.9277 ± 0.0022 | 0.833 | 0.951 ± 0.051 |
| CCC(C)C1O[C@]2(C=C[C@@H]1C)C[C@@H]1CC(C/C=C(\C)[C@@H](OC3C[C@H](OC)[C@@H](OC4C[C@H](OC)[C@@H](O)[C@H](C)O4)[C@H](C)O3)[C@@H](C)/C=C/C=C3\COC4[C@H](O)C(C)=CC(C(=O)O1)[C@]34O)O2 (stereo partly drawn) [Avermectin B1a] | 2.03 ± 1.1 | 0.898 ± 0.044 | 0.583 | 1.14 ± 0.069 |
